Consider 8 molecules from PubChem BioAssay (NCI).

Each structure is given as a SMILES string. About 83,000 compounds went through this panel and 20% of them were active in at least one assay; those are over-represented in the sample as a whole.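 Percent growth is the endpoint: 0 to 100 indicates growth inhibition (40 means 60% inhibition), 0 means no net growth, and negative values indicate cell death.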 Values without a mark were called inactive. Active and inactive are the calls of the source. The calls were made as follows: active = growth percent below 10; inactive = the rest.

What all share (assay): NCI-60 one-dose screen, 48 h (100 = growth as untreated, 0 = no growth, -100 = all killed)
What all share (conditions): 10 µM unless noted

Assay [1] has as its system NCI-H23 lung.
Assay [2] has as its system NCI-H226 lung.
In assay [3] the test system is NCI-H322M lung.
Assay [4] concerns HOP-62 NSCLC.
The subject of assay [5] is NCI-H460 lung.
Assay [6] has as its system HOP-92 NSCLC.
The subject of assay [7] is NCI-H522 lung.
In assay [8] the test system is A549/ATCC NSCLC.
Assay [9] has as its system 786-0 renal.
Assay [10] deals with COLO 205 colon.
The subject of assay [11] is DU-145 prostate.
The test system of assay [12] is K-562 leukemia.
Assay [13] has as its system MALME-3M melanoma.
Assay [14] deals with MDA-MB-231 breast.
Assay [15] concerns RXF 393 renal.
Assay [16] concerns SF-268 CNS.
The test system of assay [17] is SF-295 CNS.
For assay [18], the system named is SF-539 CNS.
Assay [19] relates to UACC-257 melanoma.
The test system of assay [20] is M14 melanoma.

As to `O=C(/C(=C(\C(=O)c1ccccc1)c1ccccc1)c1ccccc1)c1ccccc1`, the growth in assay [1] is 42%; in assay [2], 63.9%; in [3], 76%; in [4], 80.3%; in assay [5], 25.1%; in assay [6], 37.8%. For the same molecule, the growth in assay [7] was 43.3%; in assay [8] it was 28.9%; in assay [9], 69.9%; in assay [10], 53.2%; in assay [11], 80.1%; in [12], 14.1%. Also, the growth was 77.2% in assay [13]; 66.7% in [14]; 69.5% in [15]; 56.2% in assay [16]; 54.7% in [17]; 82.1% in assay [18]. The growth in [19] is 68.8%; in [20], 66.3%.

Regarding `N#Cc1c(-c2ccco2)nc2c(c(-c3ccccc3)nn2-c2ccccc2)c1-c1ccc(O)cc1`, the growth in assay [1] was 99.7%; in [2], 73.3%; in [3] it was 81.9%; in assay [4], -50% (active); in assay [5], 49.8%; in assay [6], 76.1%. For the same molecule, the growth in assay [7] is 19.3%; in [8] it was 46.9%; in assay [9], 59.1%; in assay [10] it was 3.62% (active); in [11], 75.8%; in assay [12], 15.7%. Besides, the growth in [13] is 35%; in assay [14] it was 82.4%; in assay [15], 101%; in assay [16], 67.6%; in [17], 66.6%; in assay [18], 82.5%. Further, the results for the growth in assay [19] and in assay [20] were 60.6% and 65.6%, respectively.

On to `C=C(C)[C@@H]1CC[C@]2(c3nnc(-c4ccncc4)o3)CC[C@]3(C)[C@H](CC[C@@H]4[C@@]5(C)CCC(=O)NC(C)(C)[C@@H]5CC[C@]43C)[C@@H]12`, for which the growth was 94.7% in assay [1]; 87.8% in [2]; 94.3% in [3]; 97.9% in assay [4]; 98.5% in [5]; 71.9% in assay [6]. The growth in assay [7] was 93.9%; in [8], 92.8%; in assay [9], 96.2%; in assay [10], 109%; in [11] it was 108%; in [12] it was 80.5%. The growth is 101% in [13]; 89.8% in [14]; 97.9% in assay [15]; 89.5% in [16]; 99.4% in assay [17]; 96.9% in [18]. Moreover, the growth is 97.9% in assay [19] and 99% in assay [20].

With `Cc1ccc(C)c2c1CCC2C(C)C` (stereo not given), the growth in assay [1] was 91.9%; in assay [2] it was 98.6%; in [3], 97.9%; in assay [4] it was 101%; in assay [5], 105%; in assay [6], 93.6%. In addition, the growth in assay [7] was 94.8%; in [8], 87.2%; in [9], 98.7%; in assay [10] it was 104%; in assay [11], 103%; in assay [12] it was 90.4%. Also, the growth in [13] is 101%; in assay [14] it was 99.6%; in assay [15] it was 112%; in assay [16] it was 96.8%; in assay [17], 102%; in assay [18], 97.5%. Further, the values for the growth in [19] and in assay [20] were 89.6% and 95%, respectively.

On to `Cc1ccccc1-c1nc(C(Cl)Cl)nc2cc(-c3ccccc3)nn12`, for which the growth is 50.4% in assay [1]; 75.3% in assay [2]; 86.3% in assay [3]; 54.9% in assay [4]; 81.5% in assay [5]; 45.8% in assay [6]. In addition, the growth was 82.8% in assay [7]; 25.1% in assay [8]; 93.7% in [9]; 41.7% in assay [10]; 57.8% in assay [11]; 52.2% in assay [12]. In addition, the growth in assay [13] was 86.2%; in assay [14] it was 44.9%; in assay [15] it was 3.45% (active); in [16], 88.1%; in assay [17], 81.6%; in [18], 76.3%. Besides, the growth was 107% in [19] and 94% in [20].

For `CCCCn1c(-c2ccc(O)cc2)cn2c3c(=O)[nH]c(=O)n(C)c3nc12`, the growth is 82.2% in [1]; 85% in assay [2]; 119% in assay [3]; 82% in assay [4]; 68.6% in assay [5]; 43.1% in assay [6]. Moreover, the growth in assay [7] is 30.9%; in [8] it was 75%; in assay [9], 88.8%; in assay [10] it was 89.9%; in [11], 101%; in assay [12], 34.3%. For the same molecule, the growth in [13] is 90.7%; in [14], 66.5%; in assay [15], 74.9%; in [16], 86.3%; in [17], 78.1%; in assay [18], 74.9%. Further, the growth in [19] was 79.1%; in assay [20], 54.1%.

As for `O=C1c2cccc3cccc(c23)C(=O)N1CC#Cc1ccc2c3c(cccc13)C(=O)N(CCO)C2=O`, the growth in assay [1] is 81%; in assay [2], 91.9%; in assay [3], 94.9%; in assay [4], 84.5%; in assay [5], 95.8%; in assay [6], 86.4%. Further, the growth was 92% in [7]; 97.3% in [8]; 98.1% in [9]; 118% in [10]; 88.6% in [11]; 95.1% in [12]. Also, the growth was 100% in assay [13]; 66.9% in assay [14]; 85.1% in [15]; 78.9% in assay [16]; 98.7% in assay [17]; 90.8% in assay [18]. Also, the growth in assay [19] is 94.2%; in [20], 84.8%.

In the case of `Cc1nc([P+](c2ccccc2)(c2ccccc2)c2ccccc2)c(Sc2sc(-c3ccccc3)nc2[P+](c2ccccc2)(c2ccccc2)c2ccccc2)o1`, the growth in assay [1] was 3.75% (active); in [2], 47.6%; in [3], 28.2%; in assay [4], 9.57% (active); in assay [5], 3.38% (active); in assay [6] it was -18.9% (active). The growth in [7] is 3.53% (active); in assay [8] it was 11.5%; in [9], 20.2%; in assay [10], -43.4% (active); in assay [11] it was 19.7%; in assay [12], 9.67% (active). For the same molecule, the growth in assay [13] was 6.38% (active); in assay [14], 14.2%; in [15], 26.7%; in [16], 18.2%; in [17], 1.87% (active); in assay [18], 22.3%. Besides, the growth was 8.5% (active) in [19] and 15.5% in assay [20].
